From PubChem BioAssay (EPA / NIEHS)
The source made the active and inactive calls. How the source made its calls: active means hit-call score of the fitted dose curve at least 0.9, where 1 is the maximum; inactive means score below 0.9.

Experiments:
[1] = ATG_CRE_CIS: Attagene CIS-FACTORIAL HepG2 Assay for human cAMP Responsive Element (CRE) binding protein 3 (AID 2282926); settings: HepG2 CRE cis-reporter, Attagene multiplexed mRNA; actives raise or lower the signal
Procedure, shortened: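 Readout: fluorescently labelled reporter transcripts resolved by capillary electrophoresis after RT-PCR, taken 24 h post-dosing in transfected HepG2. Endogenous transcription factor activity drives each cis-element reporter; gain or loss of signal fitted relative to DMSO control.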

[2] = molecular target: CCAAT/enhancer-binding protein beta (Homo sapiens) (UniProt P17676); experiment: ATG_C_EBP_CIS: Attagene CIS-FACTORIAL HepG2 Assay for human CCAAT/Enhancer Binding Protein (C/EBP) beta (AID 2282927); settings: HepG2 Attagene cis-factorial transcription factor reporter; actives raise or lower the signal
Procedure, shortened: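 RT-PCR/capillary electrophoresis fluorescence of reporter mRNA, 24 h post-dose, in HepG2 cells carrying transfected cis-promoter reporter units. Bidirectional curve fitting against DMSO baseline captures gain or loss of signal.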

[3] = ATG_CMV_CIS: Attagene CIS-FACTORIAL HepG2 Assay for human CMV (Internal Marker) (AID 2282928); settings: HepG2 CMV promoter reporter, transcription factor profiling; actives raise or lower the signal;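 further: endpoint acts as a background internal control marker rather than a target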
Procedure, shortened: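 Bidirectional fits against DMSO are applied to reporter mRNA, read by RT-PCR with capillary electrophoresis, from HepG2 cells exposed 24 h. The endpoint serves as an internal CMV background marker within the cis-factorial reporter panel.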

[4] = ATG_DR4_LXR_CIS: Attagene CIS-FACTORIAL HepG2 Assay for human Liver X Receptor (LXR), DR4 submotif (AID 2282929); settings: HepG2 Attagene DR4 cis-reporter, mRNA transcription; actives raise or lower the signal
Procedure, shortened: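 HepG2 cells transiently transfected with cis-promoter-driven multiplexed reporter units (DR4 element) were dosed for 24 h. Reporter mRNA was quantified by RT-PCR, fluorescent primer extension, HpaI digestion and capillary electrophoresis; bidirectional fitting versus DMSO baseline.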

[5] = molecular target: Aryl hydrocarbon receptor (Homo sapiens) (UniProt P35869); experiment: ATG_Ahr_CIS: Attagene CIS-FACTORIAL HepG2 Assay for human Aryl Hydrocarbon Receptor (Ahr) (AID 2282930); settings: HepG2 AhR cis-factorial reporter transcription; actives raise or lower the signal
Procedure, shortened: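 HepG2 cells transiently transfected with cis-element-driven multiplexed reporter transcription units; endogenous transcription factor activity measured as reporter mRNA 24 h after dosing. RT-PCR, 6-FAM labelling, HpaI digestion, capillary electrophoresis; bidirectional fitting versus DMSO baseline.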

[6] = ATG_AP_1_CIS: Attagene CIS-FACTORIAL HepG2 Assay for human Activator Protein 1 (AP-1) (AID 2282931); settings: HepG2 Attagene cis-factorial AP-1 reporter mRNA; actives raise or lower the signal
Procedure, shortened: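 HepG2 cells transiently transfected with cis-element-driven multiplex reporter units; 24 h compound exposure. Reporter mRNA quantified by RT-PCR, FAM-labelled fragments resolved by capillary electrophoresis; bidirectional fit versus DMSO baseline.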

[7] = ATG_AP_2_CIS: Attagene CIS-FACTORIAL HepG2 Assay for human Activator Protein 2 (AP-2) (AID 2282932); settings: HepG2 AP-2 cis-reporter, Attagene transcription factor profiling; actives raise or lower the signal
Procedure, shortened: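 Cells (HepG2) transfected with promoter-driven reporter constructs, treated 24 h. Total RNA reverse-transcribed, reporter cDNA PCR-amplified, FAM-labelled by primer extension, digested, resolved by capillary electrophoresis. Activity fitted both directions versus DMSO.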

[8] = ATG_BRE_CIS: Attagene CIS-FACTORIAL HepG2 Assay for human Bone Morphogenetic Protein (BMP) Response Element (BRE) (AID 2282933); settings: HepG2 BMP response element reporter, Attagene transcription factor profiling; actives raise or lower the signal
Procedure, shortened: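 Read-out: reporter mRNA induction quantified by RT-PCR and capillary electrophoresis after 24 h chemical exposure of transfected HepG2 cells. Endogenous factor activity on the BMP response element; gain or loss fitted against DMSO baseline.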

[9] = molecular target: Retinoic acid receptor alpha (Homo sapiens) (UniProt P10276); experiment: ATG_DR5_RAR_CIS: Attagene CIS-FACTORIAL HepG2 Assay for human Retinoic Acid Receptor Alpha (RARE), DR5 submotif (AID 2282934); settings: HepG2 Attagene cis-factorial RARE DR5 reporter, mRNA; actives raise or lower the signal
Procedure, shortened: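 HepG2 cells transiently transfected with multiplexed reporter units under cis (DR5 RARE) promoters, so endogenous transcription factor activity is measured. After 24 h compound exposure, reporter mRNA is quantified by RT-PCR with fluorescent labelling and capillary electrophoresis; bidirectional fitting versus DMSO.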

[10] = molecular target: Transcription factor E2F1 (Homo sapiens) (UniProt Q01094); experiment: ATG_E2F_CIS: Attagene CIS-FACTORIAL HepG2 Assay for human E2F Transcription Factor 1 (AID 2282935); settings: HepG2 Attagene cis-reporter, E2F reporter RNA transcripts; actives raise or lower the signal
Procedure, shortened: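 First, HepG2 cells were transfected with reporter transcription units. Next, they were dosed for 24 h. Then RNA was isolated, converted to cDNA, PCR-amplified, FAM-labeled, HpaI-digested and analyzed by capillary electrophoresis.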

[11] = ATG_E_Box_CIS: Attagene CIS-FACTORIAL HepG2 Assay for human Enhancer Box (E-box) (AID 2282936); settings: HepG2 E-box cis-reporter transcription, actives raise or lower the signal
Procedure, shortened: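 Endogenous transcription factor activity was sensed in human HepG2 liver cells through transfected cis-promoter reporter units. After 24 h of dosing, total RNA was reverse-transcribed and reporter cDNA resolved by capillary electrophoresis.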

[12] = ATG_M_61_CIS: Attagene CIS-FACTORIAL HepG2 Assay for M61 Transcription Factor (Internal Marker) (AID 2282937); settings: HepG2 Attagene CIS-FACTORIAL M61 internal marker reporter; actives raise or lower the signal
Procedure, shortened: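 HepG2 cells transiently transfected with cis-element-driven multiple reporter transcription units, dosed for 24 h. Reporter mRNA measured by RT-PCR, 6-FAM primer-extension labelling, HpaI digestion and capillary electrophoresis; bidirectional fit versus DMSO baseline.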

[13] = ATG_EGR_CIS: Attagene CIS-FACTORIAL HepG2 Assay for human Early Growth Response 1 (EGR1) (AID 2282938); settings: HepG2 Attagene CIS-FACTORIAL EGR reporter mRNA; actives raise or lower the signal
Procedure, shortened: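 HepG2 cells transiently transfected with cis-promoter-driven multiplexed reporter transcription units; reporter mRNA measured 24 h after compound dosing by RT-PCR, 6-FAM primer extension, HpaI digestion and capillary electrophoresis. Bidirectional fit versus DMSO baseline.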

[14] = ATG_M_19_CIS: Attagene CIS-FACTORIAL HepG2 Assay for M19 Transcription Factor (Internal Marker) (AID 2282939); settings: HepG2 Attagene CIS-FACTORIAL M19 internal marker reporter; actives raise or lower the signal
Procedure, shortened: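 Readout: fluorescent reporter-transcript fragments by capillary electrophoresis after RT-PCR. Human HepG2 liver cells carried transfected MRTU constructs reporting endogenous transcription-factor activity; exposure 24 h. Gain or loss of signal fitted relative to DMSO.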

[15] = ATG_Ets_CIS: Attagene CIS-FACTORIAL HepG2 Assay for human Erythroblast Transformation Specific (ETS) (AID 2282941); settings: HepG2 ETS cis-reporter transcription, actives raise or lower the signal
Procedure, shortened: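 Endogenous transcription factor activity read as reporter mRNA via RT-PCR and capillary electrophoresis, with gain or loss fitted bidirectionally against DMSO. Human HepG2 liver cells, transiently transfected CIS reporter constructs, 24 h exposure.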

[16] = molecular target: Hepatocyte nuclear factor 3-beta (Homo sapiens) (UniProt Q9Y261); experiment: ATG_FoxA2_CIS: Attagene CIS-FACTORIAL HepG2 Assay for human Forkhead box A2 (FOXA2) (AID 2282942); settings: HepG2 cis-reporter transcription factor activity, 24 h; actives raise or lower the signal
Procedure, shortened: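 HepG2 cells transiently transfected with multiple cis-regulated reporter transcription units, dosed for 24 h. Reporter mRNA measured by RT-PCR, 6-FAM labelling, HpaI digestion and capillary electrophoresis; bidirectional fitting against DMSO baseline.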

[17] = ATG_GATA_CIS: Attagene CIS-FACTORIAL HepG2 Assay for human GATA Binding Protein (AID 2282944); settings: HepG2 GATA cis-element reporter, Attagene multiplex mRNA; actives raise or lower the signal
Procedure, shortened: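 Read-out: fluorescent reporter mRNA fragments resolved by capillary electrophoresis after RT-PCR. Human liver HepG2 cells carried transiently transfected cis-regulated reporter constructs; chemicals incubated 24 h; gain or loss of signal fitted relative to DMSO.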

[18] = ATG_GLI_CIS: Attagene CIS-FACTORIAL HepG2 Assay for human Zinc Finger Protein GLI1 (AID 2282945); settings: HepG2, Attagene cis-factorial reporter mRNA, GLI element; actives raise or lower the signal
Procedure, shortened: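 HepG2 cells transiently transfected with cis-promoter multiplexed reporter units report endogenous transcription factor activity. After 24 h chemical exposure, reporter mRNA was quantified by RT-PCR, 6-FAM labelling, HpaI digestion and capillary electrophoresis, with bidirectional fitting against DMSO.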

[19] = ATG_FoxO_CIS: Attagene CIS-FACTORIAL HepG2 Assay for human Forkhead box O (FoxO) (AID 2282943); settings: HepG2 Attagene cis-reporter, FoxO element, mRNA; actives raise or lower the signal
Procedure, shortened: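 HepG2 cells transiently transfected with cis-promoter-driven multiple reporter transcription units; 24 h after chemical dosing, reporter mRNA quantified by RT-PCR, fluorescent primer extension, HpaI digestion and capillary electrophoresis. Bidirectional fitting versus DMSO baseline.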

Measured: outcome

Chain of CCAAT/enhancer-binding protein beta (Homo sapiens) (P17676 whole entry, looked up): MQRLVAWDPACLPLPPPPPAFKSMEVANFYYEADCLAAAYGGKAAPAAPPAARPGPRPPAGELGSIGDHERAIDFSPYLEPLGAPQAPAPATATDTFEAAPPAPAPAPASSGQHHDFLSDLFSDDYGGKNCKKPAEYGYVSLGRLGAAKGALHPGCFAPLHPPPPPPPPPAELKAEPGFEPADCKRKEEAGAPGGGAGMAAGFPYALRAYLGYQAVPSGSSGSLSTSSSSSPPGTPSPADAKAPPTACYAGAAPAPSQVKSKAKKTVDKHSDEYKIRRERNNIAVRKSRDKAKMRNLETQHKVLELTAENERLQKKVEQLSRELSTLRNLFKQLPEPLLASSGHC
Chain of Hepatocyte nuclear factor 3-beta (Homo sapiens) (Q9Y261 whole entry, looked up): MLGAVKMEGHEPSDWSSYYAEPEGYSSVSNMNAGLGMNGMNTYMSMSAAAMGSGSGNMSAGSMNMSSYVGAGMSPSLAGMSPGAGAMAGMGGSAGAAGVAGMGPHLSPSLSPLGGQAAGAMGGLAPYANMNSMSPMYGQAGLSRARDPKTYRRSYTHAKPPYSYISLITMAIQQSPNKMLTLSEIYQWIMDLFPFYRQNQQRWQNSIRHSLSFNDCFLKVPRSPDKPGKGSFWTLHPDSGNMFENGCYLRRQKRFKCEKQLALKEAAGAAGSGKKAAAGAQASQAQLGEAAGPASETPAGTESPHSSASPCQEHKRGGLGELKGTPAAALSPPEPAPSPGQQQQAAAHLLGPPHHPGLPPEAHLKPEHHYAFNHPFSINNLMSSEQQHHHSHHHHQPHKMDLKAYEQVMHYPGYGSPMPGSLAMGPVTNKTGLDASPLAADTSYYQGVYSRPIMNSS
Chain of Aryl hydrocarbon receptor (Homo sapiens) (P35869 whole entry, looked up): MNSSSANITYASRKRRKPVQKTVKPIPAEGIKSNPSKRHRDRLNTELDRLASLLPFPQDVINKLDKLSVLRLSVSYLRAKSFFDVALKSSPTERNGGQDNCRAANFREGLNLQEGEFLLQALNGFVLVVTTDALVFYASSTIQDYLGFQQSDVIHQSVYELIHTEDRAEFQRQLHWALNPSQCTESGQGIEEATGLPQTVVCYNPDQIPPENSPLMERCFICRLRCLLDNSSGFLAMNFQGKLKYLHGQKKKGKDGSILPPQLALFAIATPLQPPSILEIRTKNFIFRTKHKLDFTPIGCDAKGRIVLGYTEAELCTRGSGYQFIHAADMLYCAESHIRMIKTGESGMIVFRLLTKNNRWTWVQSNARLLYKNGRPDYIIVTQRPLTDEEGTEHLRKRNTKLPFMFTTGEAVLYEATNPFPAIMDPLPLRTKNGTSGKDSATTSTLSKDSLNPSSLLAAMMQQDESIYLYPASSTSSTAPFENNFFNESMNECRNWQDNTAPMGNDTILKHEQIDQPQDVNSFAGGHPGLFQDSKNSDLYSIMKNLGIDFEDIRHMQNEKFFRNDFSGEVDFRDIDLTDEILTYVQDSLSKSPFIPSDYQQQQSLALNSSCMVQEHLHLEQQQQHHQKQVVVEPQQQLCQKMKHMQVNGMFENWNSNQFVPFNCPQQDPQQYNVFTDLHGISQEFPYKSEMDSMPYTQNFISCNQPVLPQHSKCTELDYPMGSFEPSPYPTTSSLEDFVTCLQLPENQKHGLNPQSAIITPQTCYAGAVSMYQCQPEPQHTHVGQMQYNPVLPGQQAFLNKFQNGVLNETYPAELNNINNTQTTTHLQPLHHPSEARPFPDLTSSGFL
Chain of Transcription factor E2F1 (Homo sapiens) (Q01094 whole entry, looked up): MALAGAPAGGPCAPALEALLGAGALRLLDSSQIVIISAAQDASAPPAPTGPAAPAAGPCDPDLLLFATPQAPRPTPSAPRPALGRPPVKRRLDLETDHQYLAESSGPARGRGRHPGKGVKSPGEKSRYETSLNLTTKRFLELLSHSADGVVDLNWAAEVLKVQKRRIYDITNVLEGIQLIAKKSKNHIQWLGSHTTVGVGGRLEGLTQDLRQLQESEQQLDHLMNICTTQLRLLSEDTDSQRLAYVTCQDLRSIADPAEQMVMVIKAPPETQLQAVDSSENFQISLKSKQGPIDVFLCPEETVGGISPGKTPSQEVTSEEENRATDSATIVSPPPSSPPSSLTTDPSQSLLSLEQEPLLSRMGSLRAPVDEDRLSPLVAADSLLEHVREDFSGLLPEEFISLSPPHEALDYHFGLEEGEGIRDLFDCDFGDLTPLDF
Chain of Retinoic acid receptor alpha (Homo sapiens) (P10276 whole entry, looked up): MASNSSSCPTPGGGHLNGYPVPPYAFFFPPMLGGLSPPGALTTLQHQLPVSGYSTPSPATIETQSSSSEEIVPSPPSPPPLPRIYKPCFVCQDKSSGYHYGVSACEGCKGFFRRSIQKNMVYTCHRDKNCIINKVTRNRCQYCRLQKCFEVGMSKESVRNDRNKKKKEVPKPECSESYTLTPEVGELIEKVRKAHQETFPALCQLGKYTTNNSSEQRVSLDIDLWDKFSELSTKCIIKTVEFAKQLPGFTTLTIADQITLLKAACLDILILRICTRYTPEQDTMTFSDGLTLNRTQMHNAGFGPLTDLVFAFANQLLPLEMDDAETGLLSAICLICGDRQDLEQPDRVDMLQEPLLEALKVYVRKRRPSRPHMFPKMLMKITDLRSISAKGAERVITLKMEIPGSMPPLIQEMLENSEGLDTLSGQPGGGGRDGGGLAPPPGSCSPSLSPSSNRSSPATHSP

COc1ccc(CCN2CCC(Nc3nc4ccccc4n3Cc3ccc(F)cc3)CC2)cc1
not listed: [19]
inactive: all other assays above

CC1CC(O)CC(C)(C)C1 (centres undefined)
not listed: [19]
inactive: all other assays above

CCOC(=O)CCc1ccccc1
not listed: [17]
inactive: all other assays above

Nc1ccn([C@H]2CS[C@@H](CO)O2)c(=O)n1
not listed: [19]
inactive: all other assays above

CN1C(=O)c2ccccc2C1=O
not listed: [19]
inactive: all other assays above

O=C(O)COCC(=O)O
not listed: [19]
inactive: all other assays above

Cc1ccc(S(N)(=O)=O)cc1
not listed: [17]
inactive: all other assays above

CC(C)CC(C)CC(O)CC(C)C (centres undefined)
not listed: [16]
inactive: all other assays above
